Test results from PubChem BioAssay (NCATS).
Results filed as inconclusive are left out. A number with no mark means an inactive call. Activity calls are given as the source filed them. The call rests on the fitted dose curve; in most records, active means well fitted inhibition curve with a large enough effect; inconclusive means small, poorly fitted or top-dose-only effect; inactive means no such curve, though single readings can be large or run the other way.

Each compound was assayed against Protein phosphatase 1D (Homo sapiens) (UniProt O15297) (assay: RapidFire Mass Spectrometry qHTS Assay for Modulators of WT P53-Induced Phosphatase 1 (WIP1) (AID 1347424)). Conditions: WIP1 dephosphorylation of phosphopeptide, RapidFire MS; series mostly up to 63 µM; activity change, negative = inhibition: at the top concentration.
Sequence of Protein phosphatase 1D (Homo sapiens) (O15297 whole entry, looked up): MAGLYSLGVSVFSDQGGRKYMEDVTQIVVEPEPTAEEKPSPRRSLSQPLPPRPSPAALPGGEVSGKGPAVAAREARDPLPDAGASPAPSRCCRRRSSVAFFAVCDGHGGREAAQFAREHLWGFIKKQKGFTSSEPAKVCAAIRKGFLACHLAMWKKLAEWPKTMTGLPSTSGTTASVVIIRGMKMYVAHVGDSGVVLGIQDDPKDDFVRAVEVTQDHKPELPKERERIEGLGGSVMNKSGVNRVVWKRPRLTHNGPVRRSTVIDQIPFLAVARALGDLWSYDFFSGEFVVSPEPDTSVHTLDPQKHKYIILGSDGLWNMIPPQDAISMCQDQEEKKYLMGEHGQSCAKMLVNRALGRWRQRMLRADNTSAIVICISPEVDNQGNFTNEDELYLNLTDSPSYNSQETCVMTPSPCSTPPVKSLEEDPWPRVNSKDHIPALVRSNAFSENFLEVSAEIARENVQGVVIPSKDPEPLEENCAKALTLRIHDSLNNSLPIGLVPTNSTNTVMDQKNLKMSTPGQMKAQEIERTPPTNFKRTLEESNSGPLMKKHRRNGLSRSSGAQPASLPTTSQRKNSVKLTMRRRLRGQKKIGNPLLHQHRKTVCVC
From the text: Assay Provider (PI): Nathan Coussens Ph. D.
National Center for Advancing Translational Sciences (NCATS), Rockville, MD
National Institute of Health (NIH), Bethesda, Maryland
WT P53-Induced Phosphatase 1 (WIP1) is a member of the magnesium-dependent serine/threonine protein phosphatase (PPM) family and is induced by P53 in response to DNA damage. In several human cancers, the WIP1 protein is overexpressed, which is generally associated with a worse prognosis. Although WIP1 is an attractive therapeutic target, no potent, selective, and bioactive small-molecule modulator with favorable pharmacokinetics has been reported. Phosphatase enzymes are among the most challenging targets for small molecules because of the difficulty of achieving both modulator selectivity and bioavailability. Another major obstacle has been the availability of robust and physiologically relevant phosphatase assays that are suitable for high-throughput screening.
Here, we describe two orthogonal biochemical WIP1 activity assays that utilize phosphopeptides from native WIP1 substrates. We optimized a RapidFire MS assay to quantify the enzymatically dephosphorylated peptide reaction product in a 384-well format. Additionally, a redshifted Rhodamine-PBP fluorescence assay was optimized in a 1,536-well format to enable real-time WIP1 activity measurements through the detection of the orthogonal reaction product, Pi. We validated these two optimized assays by quantitative high-throughput screening against the National Center for Advancing Translational Sciences (NCATS) Pharmaceutical Collection and used secondary assays to confirm and evaluate inhibitors identified in the primary screen.
SEQUENCE No. (e.g., 1, 2, 3, etc.); […] (e.g., Cells, Incubation, Reagent, etc.); VALUE; DESCRIPTION
1; Reagent; 50 uL; dispensed assay buffer: 0.1% formic acid in water (10 uL : 40 uL) solution in column 1
3; Library Compounds; 63 nL; library compounds in DMSO, columns 3-24
4; Control Compounds; 63 nL; DMSO in wells I-P, columns 1-2, GSK830371 (10 uM, final) in wells A-H, column 2
5; Time; 1 hr; incubation
6; Substrate; 2 uL; VEPPL-pS-QETFS (10 uM) in assay buffer, column 2-24
7; Time; 5 min; incubation
8; Reagent; 2 uL; 0.5% formic acid in water, columns 2-24
9; Reagent; 38 uL; VEPPL-S-QETF*S in 0.1% formic acid, columns 2-24
10; Detection; mass spec; RapidFire mass spectrometry
NOTES (numbers refer to sequence above)
1, 2, 6; dispensed reagent in White Nunc 384-well PP microplates (264573); assay buffer: 50 mM Tris-HCl pH 7.5, 30 mM MgCl2, 1 mM TCEP, 0.1 mM EGTA, 75 ug/mL BSA.
2, 6, 8, 9; Dispensed with BioRaptr (Beckman Coulter)
2, 6, 9; Final concentrations: 10 nM WIP1; 2 uM VEPPL-pS-QETFS; 1 uM VEFFL-S-QETF*S
3 & 4; Kalypsys Pintool transfer (Wako USA), Tip wash sequence: water, DMSO, methanol, 20 sec vacuum dry.
5 & 7; incubation at room temperature
10; RapidFire mass spectrometry read using the Agilent RapidFire 360 (Clausse, 2019)
Clausse V, et al. Physiologically relevant orthogonal assay for the discovery of small-molecule modulators of WIP1 […] in high-throughput screens. J Biol Chem. 2019, 294(46): 17654-17668. doi:10.1074/jbc.RA119.010201
Potency means the concentration at half of the fitted maximal effect.

| SMILES | activity change, negative = inhibition | Potency |
| --- | --- | --- |
| CN1C(=O)CCS(=O)(=O)C1c1ccc(Cl)cc1 (stereo not given) | 4.92% |  |
| CCC(C)C(C)(COC(N)=O)COC(N)=O (stereo not given) | 7.97% |  |
| CCN[C@@H](C)Cc1ccccc1 | -4.48% [at 128 µM] |  |
| C[C@]12CC[C@H]3[C@@H](CC[C@@]45O[C@H]4C(O)=C(C#N)C[C@]35C)[C@H]1CC[C@H]2O | -1.96% |  |
| Nc1ccc([As](=O)(O)O)cc1 | 1.96% |  |
| COc1ccc2c3c1O[C@H]1[C@H](O)CC[C@H]4[C@@H](C2)N(C)CC[C@@]341 | -11.4% [at 128 µM] |  |
| Clc1ccccc1N1CCNCC1 | -1.89% |  |
| NNc1ccccc1 | -4.69% |  |
| CC(Cc1ccccc1)N(C)Cc1ccco1 (stereo not given) | 0.0946% |  |
| CCCOC(=O)c1cncn1C(C)c1ccccc1 (stereo not given) | 21.1% |  |
| CC(C)c1cccc(C(C)C)c1O | -3.17% |  |
| O=C1c2ccccc2C(=O)c2ccccc21 | -11% [at 26.6 µM] |  |
| CC(C)NC(C)C | 13.2% |  |
| COc1cc(CCN)cc(OC)c1OC | -12.6% [at 128 µM] |  |
| CC(=O)NC1CCSC1=O (stereo not given) | -5.58% |  |
| CCN(CCO)CCn1c(Cc2ccccc2)nc2c1c(=O)n(C)c(=O)n2C | 2.45% |  |
| Nc1ccccc1 | 0% |  |
| CN1CC[C@]23c4c5ccc(O)c4O[C@H]2[C@@H](O)CC[C@H]3[C@H]1C5 | -18.5% [at 128 µM] |  |
| C=CCN1C[C@H](C)N([C@H](c2ccc(C(=O)N(CC)CC)cc2)c2cccc(OC)c2)C[C@H]1C | 14.4% |  |
| CCC1(CC)C(=O)C=CNC1=O | -5.92% |  |

| SMILES | activity change, negative = inhibition | Potency |
| --- | --- | --- |
| CC(C)(C)c1ccc(O)cc1 | 12.1% |  |
| COc1cccc(C(=O)CCN[C@@H](C)[C@H](O)c2ccccc2)c1 | 39.8% |  |
| CC(Cc1ccccc1)NCCn1cnc2c1c(=O)n(C)c(=O)n2C (stereo not given) | -4.31% [at 128 µM] |  |
| CNC(C)(C)Cc1ccccc1 | 25.9% |  |
| CCC1(c2ccccc2)C(=O)N(COC)C(=O)N(COC)C1=O | 5.17% |  |
| COc1c2c(cc3c1OCO3)CCN(C)C2 | 0.82% |  |
| c1ccc(N2CCNCC2)cc1 | 6.81% |  |
| O=C1OC(c2ccc(O)c(S(=O)(=O)O)c2)(c2ccc(O)c(S(=O)(=O)O)c2)c2c(Br)c(Br)c(Br)c(Br)c21 |  | 10 µM (active) |
| NC1=NC(=O)C(c2ccccc2)O1 (stereo not given) | 0.393% |  |
| C[C@]12CC[C@H]3[C@@H](CCC4=CC(=O)CC[C@@H]43)[C@@H]1CC[C@@H]2OC(=O)CCC1CCCCC1 | 49.9% |  |
| O=C(O)CCCc1ccc(N(CCCl)CCCl)cc1 | -7.03% |  |
| C[C@]12CC[C@@H]3c4ccc(OC(=O)N(CCCl)CCCl)cc4CC[C@H]3[C@@H]1CC[C@@H]2O | -2.89% |  |
| Nc1nc(N)nc(NC2CC2)n1 | 12% |  |
| CCN(CC)C(=O)[C@@H]1C=C2c3cccc4[nH]cc(c34)C[C@H]2N(C)C1 | -18.1% [at 243 µM] |  |
| Cc1ncsc1CCCl | 7.91% |  |
| CCN(CC)CCc1c[nH]c2ccccc12 | -5.99% [at 243 µM] |  |
| O=[N+]([O-])O[C@H]1CO[C@H]2[C@@H]1OC[C@H]2O[N+](=O)[O-] | 0.221% |  |
| c1ccc(CN2CCNCC2)cc1 | -10.3% [at 243 µM] |  |
| C[N+]1(CCF)[C@@H]2CC[C@H]1CC(OC(=O)C(O)(c1ccccc1)c1ccccc1)C2 (stereo not given in full) | 9.05% |  |
| O=C1OC(CCN2CCCCC2)OC1(c1ccccc1)c1ccccc1 (stereo not given) | -7.71% |  |
